High-throughput results from PubChem.
Shown are actives, neighbours in structure and some others; about 3.1% of the full set was active somewhere.
FadD28 binding: M. tuberculosis FadD28 bisubstrate binding inhibition; FadD28 bisubstrate probe binding, fluorescence polarization; inhibition, % at 12.5 µM; 360,000 tested, 0.22% active; AID 588549; in the data active = inhibition above about 8.5%, passing the limit was not always enough
Mtb BioA inh: inhibitors of Mycobacterium tuberculosis BioA enzyme; inhibition, % at 9.99 µM; purified M. tuberculosis BioA enzyme, plate reader; 360,000 tested, 0.096% active; in the data active = inhibition above about 40%
GDH-TPI counter-1: counter-screen for M. tuberculosis FBA inhibitors: GDH-TPI coupled enzymes; GDH-TPI coupled enzyme counterscreen, NADH absorbance; inhibition, % at 4.8 µM; 360,000 tested, 1.2% active; in the data active = inhibition above about 30%;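 note: 0% = DMSO wells and 100% = wells lacking the enzyme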
3CLpro inhibitor: SARS-CoV 3CLpro protease inhibition; recombinant SARS-CoV 3CLpro, quenched FRET peptide cleavage; P0C6X7; AID 1706; 290,000 tested, 0.14% active; inhibition, % at 6 µM; in the data active = inhibition above about 12%
Mtb FBA inh: inhibitors of M. tuberculosis fructose-bisphosphate aldolase; inhibition, % at 1 µM; P9WQA3; 360,000 tested, 2.3% active; purified M. tuberculosis FBA, fluorescence read-out;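 note: 0% = vehicle and 100% = reference inhibitor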
Target sequence (P9WQA3 whole entry, looked up): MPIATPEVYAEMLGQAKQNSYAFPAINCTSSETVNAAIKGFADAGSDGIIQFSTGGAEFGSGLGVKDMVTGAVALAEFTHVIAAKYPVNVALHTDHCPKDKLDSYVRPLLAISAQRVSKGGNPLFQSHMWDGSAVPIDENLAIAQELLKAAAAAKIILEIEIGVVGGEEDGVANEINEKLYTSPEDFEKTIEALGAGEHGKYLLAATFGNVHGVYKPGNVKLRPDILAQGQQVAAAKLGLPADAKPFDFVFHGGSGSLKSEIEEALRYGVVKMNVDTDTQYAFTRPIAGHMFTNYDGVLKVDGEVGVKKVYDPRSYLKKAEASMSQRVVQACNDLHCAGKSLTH
Mtb FBA inh conf: confirmation of M. tuberculosis fructose-bisphosphate aldolase inhibitors | purified M. tuberculosis FBA, fluorescence read-out | AID 651616 | 5,600 tested, 78% active | shares compounds with Mtb FBA inh | inhibition, % at 1 µM;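 note: 0% = vehicle wells and 100% = reference inhibitor wells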
GDH-TPI counter-2: counter-screen for M. tuberculosis FBA inhibitors: GDH-TPI coupled enzyme inhibition; shares compounds with Mtb FBA inh; GDH-TPI coupled enzyme counterscreen, fluorescence; inhibition, % at 1 µM; 5,600 tested, 81% active; in the data active = inhibition above about 10%
Starred values were filed as active, the others as inactive; u = inconclusive; x = not tested or not shown; + = active, no number. Cut-off read from the data, not from the text of the source, unless noted: active = inhibition above about 27%; inactive = the rest.

SMILES	FadD28 binding	Mtb BioA inh	GDH-TPI counter-1	3CLpro inhibitor	Mtb FBA inh	Mtb FBA inh conf	GDH-TPI counter-2
C=C(C)COc1ccc2c(C)c(CCC(=O)N3C[C@H]4C[C@@H](C3)c3cccc(=O)n3C4)c(=O)oc2c1	-1	0	24	-1	70*	65*	53*
CCCC#Cc1ccc([C@H]2[C@@H](C#N)N(C(=O)C3CCCC3)[C@H]2CO)cc1	x	-5	x	x	x	x	x
COc1cc(/C=N/NC(=O)CNC(=O)c2ccncc2)ccc1O	-1	0	13	4	-1	x	x
Cc1c(C)c2ccc(OCC(=O)Nc3cccnc3)c(C)c2oc1=O	0	18	14	-7	60*	-2	2
CCCNC(=O)N1C[C@@H](O)COC[C@H]2O[C@@H](CC(=O)N3CCC(Cc4ccccc4)CC3)CC[C@@H]21	x	1	x	x	x	x	x
CC(C)NC(=O)Nc1cccc2c1O[C@@H](CN(C)S(C)(=O)=O)[C@@H](C)CN([C@@H](C)CO)C2=O	x	-1	x	x	x	x	x
O=C(CN1C(=O)c2cccc3cccc(c23)C1=O)N1CCOCC1	-3	x	0	2	29*	46*	39*
CCN(CC)CCCNC(=O)c1cc2c(=O)n(C)c3ccccc3c2n1C	-1	-4	17	0	20	x	x
COc1cccc(-c2nc3ccc(C(=O)NC(C)Cc4cccnc4)cc3o2)c1 (stereo not given)	u	2	5	-4	43*	65*	32*
COc1ccc(OC)c(S(=O)(=O)Nc2ccc3c(c2)n(C)c(=O)n3C)c1	0	1	2	-4	62*	140*	93*
CCOC(=O)Cn1c(-c2ccc(Cl)nc2)nc2ccccc21	0	x	11	-5	43*	122*	106*
CCOC(=O)c1cc(-c2ccc(OC(F)F)cc2)nc2c1c(=O)[nH]c(=O)n2C	-1	0	10	1	50*	159*	130*
CC1(C)Cc2nc3oc4c(NCc5ccccc5)ncnc4c3cc2CO1	u	0	-5	0	60*	47*	44*
COCCCn1c(=N)c(C(N)=S)cc2c(=O)n3cccc(C)c3nc21	-7	1	10	x	73*	57*	42*
CCOc1ccccc1Nc1ncnc2ccc(Br)cc12	-2	x	7	4	2	x	x
C[C@@H]1CCCCO[C@H](CN(C)S(=O)(=O)c2ccc(Cl)cc2)[C@H](C)CN([C@H](C)CO)C(=O)c2cc(NC(=O)C3CCCCC3)ccc2O1	x	-2	x	x	x	x	x
O=C(O)Cn1cc(/C=C/[N+](=O)[O-])c2ccccc21	1	x	3	-1	-10	x	x
COC(=O)C1=CN(Cc2ccccc2)C=C(C(=O)OC)C1c1ccc(OC)c(OC)c1	0	2	9	3	3	x	x
COc1ccc2[nH]c(-c3cccc(F)c3)cc(=O)c2c1	-2	0	3	-1	41*	2	-4
Cc1cc(=O)oc2cc(OCC(=O)NC3CCCCC3)c(Cl)cc12	-1	3	8	x	10	x	x
COc1ccc2cc(C(=O)C3CCCN(C(=O)c4cc5nc(C)cc(C)n5n4)C3)ccc2c1 (stereo not given)	-3	-1	6	0	75*	97*	87*
COc1ccc(/C=N/NC(=O)CN(Cc2ccccc2)S(=O)(=O)c2ccc3c(c2)OCCO3)cc1	-2	x	2	0	0	x	x
Cc1cc(C)cc(NC(=S)Nc2cccc3ccccc23)c1	-2	-2	9	7	42*	147*	129*
CCC(C)Sc1cccc(-c2nc3ccccn3c2NCc2ccccc2)c1 (stereo not given)	0	-2	5	x	32*	113*	91*
S=C(c1ccc(-c2ccc(Br)cc2)o1)N1CCCCC1	-3	-1	0	-1	59*	7	-2
O=C(COc1ccccc1)N/N=C/c1sc(=O)n(Cc2cccc(C(=O)O)c2)c1Cl	-7	x	23	5	-3	x	x
O=C(C[C@H]1CC[C@H]2[C@@H](COC[C@H](O)CN2C(=O)Nc2ccc(F)cc2)O1)NCCCN1CCOCC1	x	-2	x	x	x	x	x
COc1cc(OC)cc(-c2c(-c3ccc(F)cc3)c3cc(-c4cccc5[nH]ccc45)ccc3n2C)c1	0	-1	29	x	48*	5	-9
Cc1cc(C)n2nc(C(=O)OCC(=O)N(C)Cc3ccccc3)nc2n1	-2	0	13	x	-1	x	x
